Assay [1] addresses Death-associated protein kinase 1 (Homo sapiens) (UniProt P53355). To be noted: at 10 µM.
In assay [2] the target is Death-associated protein kinase 2 (Homo sapiens) (UniProt Q9UIK4). To be noted: at 1 µM.
For assay [3] the target is unchanged. To be noted: at 10 µM.
For assay [4], the target named is T1, Serine/threonine-protein kinase DCLK2 (Homo sapiens) (UniProt Q8N568).
T1 sequence (whole entry): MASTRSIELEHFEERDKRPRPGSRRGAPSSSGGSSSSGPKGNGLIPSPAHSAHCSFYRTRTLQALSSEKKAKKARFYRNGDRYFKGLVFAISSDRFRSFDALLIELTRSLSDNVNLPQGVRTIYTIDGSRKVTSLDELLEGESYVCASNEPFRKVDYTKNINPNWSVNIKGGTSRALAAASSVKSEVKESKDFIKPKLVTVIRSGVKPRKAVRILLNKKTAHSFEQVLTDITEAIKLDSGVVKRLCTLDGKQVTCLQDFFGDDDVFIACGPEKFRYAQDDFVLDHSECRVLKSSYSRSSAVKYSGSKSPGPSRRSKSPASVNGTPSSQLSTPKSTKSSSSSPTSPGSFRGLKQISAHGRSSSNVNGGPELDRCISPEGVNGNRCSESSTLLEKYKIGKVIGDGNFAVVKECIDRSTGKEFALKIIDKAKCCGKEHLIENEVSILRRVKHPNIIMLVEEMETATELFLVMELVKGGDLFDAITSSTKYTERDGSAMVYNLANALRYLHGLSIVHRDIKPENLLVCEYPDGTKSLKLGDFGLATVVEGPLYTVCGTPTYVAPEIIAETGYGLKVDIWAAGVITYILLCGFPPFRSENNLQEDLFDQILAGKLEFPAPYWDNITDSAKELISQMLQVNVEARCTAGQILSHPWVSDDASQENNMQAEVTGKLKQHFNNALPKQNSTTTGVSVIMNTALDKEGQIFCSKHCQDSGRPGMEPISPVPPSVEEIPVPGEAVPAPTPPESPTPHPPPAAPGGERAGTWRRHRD
To be noted: at 1 µM.

Assay [5] addresses T1, Serine/threonine-protein kinase DCLK2 (Homo sapiens). The note with it: at 10 µM.
Assay [6] has as its target T2, Discoidin domain-containing receptor 2 (Homo sapiens) (UniProt Q16832).
T2 sequence (whole entry): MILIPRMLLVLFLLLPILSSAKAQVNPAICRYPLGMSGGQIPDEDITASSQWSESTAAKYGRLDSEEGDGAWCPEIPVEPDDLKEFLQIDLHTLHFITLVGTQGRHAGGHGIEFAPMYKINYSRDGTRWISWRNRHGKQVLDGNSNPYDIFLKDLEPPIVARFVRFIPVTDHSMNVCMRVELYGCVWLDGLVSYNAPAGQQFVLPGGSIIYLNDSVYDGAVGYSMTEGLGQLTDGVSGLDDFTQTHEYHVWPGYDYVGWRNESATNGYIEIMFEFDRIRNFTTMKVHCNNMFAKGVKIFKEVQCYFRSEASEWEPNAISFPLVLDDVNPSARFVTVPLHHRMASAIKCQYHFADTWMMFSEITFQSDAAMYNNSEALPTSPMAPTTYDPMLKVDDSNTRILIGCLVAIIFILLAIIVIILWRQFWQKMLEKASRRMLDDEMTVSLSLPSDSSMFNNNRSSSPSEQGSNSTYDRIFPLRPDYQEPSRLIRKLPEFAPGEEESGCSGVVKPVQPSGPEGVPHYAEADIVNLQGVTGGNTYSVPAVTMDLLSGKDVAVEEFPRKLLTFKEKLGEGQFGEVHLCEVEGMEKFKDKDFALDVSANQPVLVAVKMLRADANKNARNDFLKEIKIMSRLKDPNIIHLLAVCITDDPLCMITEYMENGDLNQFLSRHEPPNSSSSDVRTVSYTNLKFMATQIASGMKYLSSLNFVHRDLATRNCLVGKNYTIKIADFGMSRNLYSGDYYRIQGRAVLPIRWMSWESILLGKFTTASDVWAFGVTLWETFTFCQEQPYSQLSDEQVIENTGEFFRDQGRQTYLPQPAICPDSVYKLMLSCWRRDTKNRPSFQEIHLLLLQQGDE
The note with it: at 1 µM.

Assay [7] has as its target T2, Discoidin domain-containing receptor 2 (Homo sapiens). To be noted: at 10 µM.
In assay [8] the target is T3, Myotonin-protein kinase (Homo sapiens) (UniProt Q09013).
T3 sequence (whole entry): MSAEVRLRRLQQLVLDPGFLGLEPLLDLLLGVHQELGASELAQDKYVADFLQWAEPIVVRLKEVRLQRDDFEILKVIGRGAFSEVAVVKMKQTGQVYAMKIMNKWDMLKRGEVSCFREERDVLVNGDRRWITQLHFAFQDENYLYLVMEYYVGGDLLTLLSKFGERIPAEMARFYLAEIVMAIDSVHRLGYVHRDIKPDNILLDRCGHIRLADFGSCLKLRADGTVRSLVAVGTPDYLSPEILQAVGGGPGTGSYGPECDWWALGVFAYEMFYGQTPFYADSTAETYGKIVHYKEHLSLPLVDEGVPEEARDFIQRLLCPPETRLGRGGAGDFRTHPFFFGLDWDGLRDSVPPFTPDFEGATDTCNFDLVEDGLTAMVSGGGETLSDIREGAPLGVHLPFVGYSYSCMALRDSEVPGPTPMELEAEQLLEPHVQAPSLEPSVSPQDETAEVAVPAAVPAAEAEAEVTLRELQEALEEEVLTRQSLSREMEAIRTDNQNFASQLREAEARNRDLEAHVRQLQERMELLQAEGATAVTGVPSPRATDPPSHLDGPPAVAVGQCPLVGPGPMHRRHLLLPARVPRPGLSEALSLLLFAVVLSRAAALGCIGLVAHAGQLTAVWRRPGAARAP
To be noted: at 1 µM.

Assay [9] has as its target T3, Myotonin-protein kinase (Homo sapiens). To be noted: at 10 µM.
Assay [10] has as its target T4, Serine/threonine-protein kinase 17A (Homo sapiens) (UniProt Q9UEE5).
T4 sequence (whole entry): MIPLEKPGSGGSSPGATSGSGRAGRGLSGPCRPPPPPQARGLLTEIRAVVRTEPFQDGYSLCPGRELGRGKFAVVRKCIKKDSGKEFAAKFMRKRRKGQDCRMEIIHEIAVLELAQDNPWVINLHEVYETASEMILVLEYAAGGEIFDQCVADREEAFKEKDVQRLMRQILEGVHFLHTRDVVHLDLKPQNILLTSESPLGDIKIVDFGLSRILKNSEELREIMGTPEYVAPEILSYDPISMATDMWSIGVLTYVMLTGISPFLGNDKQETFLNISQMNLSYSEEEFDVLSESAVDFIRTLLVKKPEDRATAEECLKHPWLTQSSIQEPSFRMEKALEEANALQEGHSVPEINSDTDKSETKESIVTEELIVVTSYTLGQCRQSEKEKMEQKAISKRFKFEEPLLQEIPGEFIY
To be noted: at 1 µM.

The target in assay [11] is T4, Serine/threonine-protein kinase 17A (Homo sapiens). The note with it: at 10 µM.
Assay [12] deals with T5, Dual specificity tyrosine-phosphorylation-regulated kinase 2 (Homo sapiens) (UniProt Q92630).
T5 sequence (whole entry): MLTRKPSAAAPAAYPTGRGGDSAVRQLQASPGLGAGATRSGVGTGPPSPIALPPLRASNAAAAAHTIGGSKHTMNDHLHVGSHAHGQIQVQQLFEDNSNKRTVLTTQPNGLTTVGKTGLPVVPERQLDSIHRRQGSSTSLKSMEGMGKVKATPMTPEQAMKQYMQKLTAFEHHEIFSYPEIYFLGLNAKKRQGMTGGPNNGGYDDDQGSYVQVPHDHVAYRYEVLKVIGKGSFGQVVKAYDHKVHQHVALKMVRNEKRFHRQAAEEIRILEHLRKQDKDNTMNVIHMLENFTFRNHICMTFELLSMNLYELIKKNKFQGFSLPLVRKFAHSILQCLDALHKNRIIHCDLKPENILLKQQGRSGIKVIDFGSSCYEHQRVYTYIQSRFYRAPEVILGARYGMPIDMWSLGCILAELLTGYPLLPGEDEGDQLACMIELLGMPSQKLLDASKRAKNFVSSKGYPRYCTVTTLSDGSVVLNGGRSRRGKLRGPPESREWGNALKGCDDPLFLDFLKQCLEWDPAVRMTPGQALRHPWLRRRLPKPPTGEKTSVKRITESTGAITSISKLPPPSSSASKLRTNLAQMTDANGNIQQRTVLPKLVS
The note with it: at 1 µM.

Assay [13] has as its target T5, Dual specificity tyrosine-phosphorylation-regulated kinase 2 (Homo sapiens). The note with it: at 10 µM.
The target of assay [14] is T6, Ephrin type-A receptor 1 (Homo sapiens) (UniProt P21709).
T6 sequence (whole entry): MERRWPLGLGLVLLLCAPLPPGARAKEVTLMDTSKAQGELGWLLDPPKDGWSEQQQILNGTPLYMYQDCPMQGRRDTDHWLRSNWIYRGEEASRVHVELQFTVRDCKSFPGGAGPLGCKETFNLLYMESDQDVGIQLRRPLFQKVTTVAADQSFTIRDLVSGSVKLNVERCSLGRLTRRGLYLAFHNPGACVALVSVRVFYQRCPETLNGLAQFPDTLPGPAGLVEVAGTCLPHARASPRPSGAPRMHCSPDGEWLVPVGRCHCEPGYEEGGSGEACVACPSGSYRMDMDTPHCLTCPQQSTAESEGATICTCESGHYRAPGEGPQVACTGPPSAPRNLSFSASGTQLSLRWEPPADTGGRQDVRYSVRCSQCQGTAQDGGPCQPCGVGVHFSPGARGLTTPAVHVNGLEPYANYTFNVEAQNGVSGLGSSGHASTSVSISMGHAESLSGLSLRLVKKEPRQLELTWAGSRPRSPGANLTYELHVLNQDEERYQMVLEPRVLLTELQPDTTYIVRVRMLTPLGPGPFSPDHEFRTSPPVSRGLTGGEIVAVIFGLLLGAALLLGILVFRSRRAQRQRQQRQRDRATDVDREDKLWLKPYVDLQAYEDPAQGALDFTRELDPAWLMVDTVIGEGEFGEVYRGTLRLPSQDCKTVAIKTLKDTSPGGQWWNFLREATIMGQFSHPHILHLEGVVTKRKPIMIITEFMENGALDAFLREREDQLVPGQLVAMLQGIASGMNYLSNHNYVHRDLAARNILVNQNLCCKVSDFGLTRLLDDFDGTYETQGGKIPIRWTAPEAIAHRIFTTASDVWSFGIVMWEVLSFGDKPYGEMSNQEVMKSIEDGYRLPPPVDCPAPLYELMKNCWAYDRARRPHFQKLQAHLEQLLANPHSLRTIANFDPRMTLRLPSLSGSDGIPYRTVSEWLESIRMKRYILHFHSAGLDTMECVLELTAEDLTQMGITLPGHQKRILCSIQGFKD
The note with it: at 1 µM.

Assay [15] concerns the target T6, Ephrin type-A receptor 1 (Homo sapiens). To be noted: at 10 µM.
In assay [16] the target is Ephrin type-A receptor 2 (Homo sapiens) (UniProt P29317). The note with it: at 1 µM.
Chain of Ephrin type-A receptor 2 (Homo sapiens) (P29317 whole entry): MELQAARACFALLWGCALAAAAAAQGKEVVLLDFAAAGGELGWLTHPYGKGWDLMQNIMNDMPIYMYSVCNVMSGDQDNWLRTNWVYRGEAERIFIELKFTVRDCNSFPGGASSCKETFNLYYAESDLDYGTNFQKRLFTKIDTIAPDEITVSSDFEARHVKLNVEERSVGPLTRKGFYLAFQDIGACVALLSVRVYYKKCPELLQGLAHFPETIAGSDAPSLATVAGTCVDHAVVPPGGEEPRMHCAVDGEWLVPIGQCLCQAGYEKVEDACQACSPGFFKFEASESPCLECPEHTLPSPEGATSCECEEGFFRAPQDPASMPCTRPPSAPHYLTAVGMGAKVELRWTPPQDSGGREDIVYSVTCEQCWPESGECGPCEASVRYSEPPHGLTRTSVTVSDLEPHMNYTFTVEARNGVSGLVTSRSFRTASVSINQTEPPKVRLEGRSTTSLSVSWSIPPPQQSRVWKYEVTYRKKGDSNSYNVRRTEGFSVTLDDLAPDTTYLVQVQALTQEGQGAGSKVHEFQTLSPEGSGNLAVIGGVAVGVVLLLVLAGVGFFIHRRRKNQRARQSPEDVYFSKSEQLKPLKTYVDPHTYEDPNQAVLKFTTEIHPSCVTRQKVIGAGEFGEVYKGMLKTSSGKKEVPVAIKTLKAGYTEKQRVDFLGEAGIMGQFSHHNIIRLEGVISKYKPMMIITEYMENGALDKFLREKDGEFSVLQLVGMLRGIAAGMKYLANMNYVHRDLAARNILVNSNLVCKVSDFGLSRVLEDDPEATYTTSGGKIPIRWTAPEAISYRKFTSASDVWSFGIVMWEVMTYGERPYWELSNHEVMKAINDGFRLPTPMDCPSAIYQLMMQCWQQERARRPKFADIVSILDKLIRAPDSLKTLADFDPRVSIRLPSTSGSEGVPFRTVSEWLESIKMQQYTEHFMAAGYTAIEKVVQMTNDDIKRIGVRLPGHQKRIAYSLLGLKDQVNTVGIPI
The target is the same in assay [17]. To be noted: at 10 µM.
Assay [18] has as its target T7, Ephrin type-A receptor 3 (Homo sapiens) (UniProt P29320).
T7 sequence (whole entry): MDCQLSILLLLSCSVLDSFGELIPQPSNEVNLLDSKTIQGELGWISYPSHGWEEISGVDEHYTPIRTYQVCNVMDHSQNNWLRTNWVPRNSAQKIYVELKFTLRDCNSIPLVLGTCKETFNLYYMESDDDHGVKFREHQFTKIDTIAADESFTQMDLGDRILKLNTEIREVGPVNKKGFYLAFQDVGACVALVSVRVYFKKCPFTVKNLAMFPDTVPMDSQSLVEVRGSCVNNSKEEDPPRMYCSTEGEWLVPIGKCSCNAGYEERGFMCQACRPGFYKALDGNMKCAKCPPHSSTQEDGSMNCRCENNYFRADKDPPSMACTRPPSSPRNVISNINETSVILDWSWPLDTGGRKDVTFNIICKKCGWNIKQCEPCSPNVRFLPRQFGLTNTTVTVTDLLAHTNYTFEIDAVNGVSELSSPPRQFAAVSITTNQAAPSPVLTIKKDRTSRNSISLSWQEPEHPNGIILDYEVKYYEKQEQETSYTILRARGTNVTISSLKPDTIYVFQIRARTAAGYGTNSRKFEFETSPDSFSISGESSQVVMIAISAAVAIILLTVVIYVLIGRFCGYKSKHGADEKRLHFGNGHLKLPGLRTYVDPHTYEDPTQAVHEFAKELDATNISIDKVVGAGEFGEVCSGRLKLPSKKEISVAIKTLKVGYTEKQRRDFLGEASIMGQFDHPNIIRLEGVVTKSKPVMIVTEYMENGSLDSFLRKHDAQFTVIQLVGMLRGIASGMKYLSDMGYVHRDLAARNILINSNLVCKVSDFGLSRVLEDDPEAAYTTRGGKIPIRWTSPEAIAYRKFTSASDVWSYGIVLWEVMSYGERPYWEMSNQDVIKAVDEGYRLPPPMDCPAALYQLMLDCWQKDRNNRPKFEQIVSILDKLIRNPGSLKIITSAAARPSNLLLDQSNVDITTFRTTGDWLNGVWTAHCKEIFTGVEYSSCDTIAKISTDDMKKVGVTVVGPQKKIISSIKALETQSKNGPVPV
The note with it: at 1 µM.

Chain of Death-associated protein kinase 2 (Homo sapiens) (Q9UIK4 whole entry, looked up): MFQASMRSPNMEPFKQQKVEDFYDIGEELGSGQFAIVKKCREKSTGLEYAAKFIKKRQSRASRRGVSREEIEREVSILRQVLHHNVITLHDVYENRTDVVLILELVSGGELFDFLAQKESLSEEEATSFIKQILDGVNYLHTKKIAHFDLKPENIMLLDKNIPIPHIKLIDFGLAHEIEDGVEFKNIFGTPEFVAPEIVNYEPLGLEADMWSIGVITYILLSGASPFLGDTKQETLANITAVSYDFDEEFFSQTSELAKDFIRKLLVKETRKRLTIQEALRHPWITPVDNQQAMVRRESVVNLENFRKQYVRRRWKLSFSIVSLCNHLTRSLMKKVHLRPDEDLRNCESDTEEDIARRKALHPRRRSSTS
Chain of Death-associated protein kinase 1 (Homo sapiens) (P53355 whole entry, looked up): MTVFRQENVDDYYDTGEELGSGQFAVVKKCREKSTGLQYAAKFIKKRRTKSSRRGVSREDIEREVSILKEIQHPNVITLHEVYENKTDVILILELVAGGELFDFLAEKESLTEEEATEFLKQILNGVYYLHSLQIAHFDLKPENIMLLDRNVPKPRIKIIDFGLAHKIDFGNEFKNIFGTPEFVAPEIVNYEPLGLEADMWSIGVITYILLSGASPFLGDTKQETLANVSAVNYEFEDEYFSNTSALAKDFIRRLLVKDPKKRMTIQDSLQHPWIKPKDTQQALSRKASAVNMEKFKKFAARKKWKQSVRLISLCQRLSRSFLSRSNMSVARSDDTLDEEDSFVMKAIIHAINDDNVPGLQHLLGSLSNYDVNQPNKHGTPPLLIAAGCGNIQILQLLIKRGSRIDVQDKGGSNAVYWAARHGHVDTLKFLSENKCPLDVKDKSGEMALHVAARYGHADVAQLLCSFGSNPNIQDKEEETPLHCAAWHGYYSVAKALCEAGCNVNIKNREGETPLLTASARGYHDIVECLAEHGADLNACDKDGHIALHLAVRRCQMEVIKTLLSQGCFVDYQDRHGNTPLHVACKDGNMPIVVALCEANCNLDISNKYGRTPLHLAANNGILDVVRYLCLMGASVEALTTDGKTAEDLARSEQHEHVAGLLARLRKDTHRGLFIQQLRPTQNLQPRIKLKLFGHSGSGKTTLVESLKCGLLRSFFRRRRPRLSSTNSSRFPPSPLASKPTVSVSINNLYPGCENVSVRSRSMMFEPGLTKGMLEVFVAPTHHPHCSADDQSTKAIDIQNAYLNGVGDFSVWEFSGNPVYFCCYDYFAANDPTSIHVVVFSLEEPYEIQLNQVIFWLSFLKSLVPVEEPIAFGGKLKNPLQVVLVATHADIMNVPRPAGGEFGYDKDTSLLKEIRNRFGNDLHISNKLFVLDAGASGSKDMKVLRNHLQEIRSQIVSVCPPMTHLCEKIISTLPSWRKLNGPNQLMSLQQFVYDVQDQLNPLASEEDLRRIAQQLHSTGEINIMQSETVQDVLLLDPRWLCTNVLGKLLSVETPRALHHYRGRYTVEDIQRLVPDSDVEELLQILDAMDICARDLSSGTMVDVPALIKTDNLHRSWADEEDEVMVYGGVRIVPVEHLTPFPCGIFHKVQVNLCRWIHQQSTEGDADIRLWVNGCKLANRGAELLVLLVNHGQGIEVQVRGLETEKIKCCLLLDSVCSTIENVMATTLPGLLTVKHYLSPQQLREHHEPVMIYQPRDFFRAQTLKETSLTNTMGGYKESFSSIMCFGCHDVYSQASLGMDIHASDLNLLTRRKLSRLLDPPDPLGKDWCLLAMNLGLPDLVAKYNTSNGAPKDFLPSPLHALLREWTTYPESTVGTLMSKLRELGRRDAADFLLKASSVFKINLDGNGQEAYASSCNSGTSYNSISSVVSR

Take `O=C1NC(=O)c2cc(Nc3ccc(F)cc3)c(Nc3ccc(F)cc3)cc21`: the residual activity (as a rule, the signal under treatment as a percentage of the control signal) in [1] turned out to be 76%; in [2] it was 77%; in assay [3] it was 84%; in [4] it was 76%; in assay [5], 89%; in [6], 92%. Moreover, the residual activity in assay [7] was 51%; in assay [8], 125%; in [9], 129%; in assay [10], 105%; in assay [11], 64%; in assay [12] it was 105%. Further, the residual activity is 101% in assay [13]; 69% in assay [14]; 52% in [15]; 100% in [16]; 80% in [17]; 104% in [18].
Consider `Cc1cc2ncc(-c3ccccc3)nc2cc1C`, for which the residual activity in [1] came out at 88%; in assay [2], 99%; in assay [4] it was 95%; in assay [5], 67%; in assay [6] it was 102%; in assay [7], 90%. The residual activity is 97% in [8]; 135% in assay [9]; 70% in [10]; 95% in assay [11]; 85% in assay [12]; 105% in [13]. The residual activity in [14] was 96%; in [15], 105%; in assay [16], 109%; in assay [17], 97%; in assay [18] it was 103%.

The values above are taken from ChEMBL document CHEMBL2218924, “A broad activity screen in support of a chemogenomic map for kinase signalling research and drug discovery” (Biochem J, 2013).
